Experimental data reported in PubChem BioAssay (NCATS).
A number with no mark means an inactive call. Inconclusive results are not listed. A call without a number means that no potency is given here. The source made the active and inactive calls. Calls come from the whole dose curve; as a rule, active = well fitted curve in the direction sought with a large enough effect; inconclusive = small, poorly fitted or top-dose-only effect, or another doubt; inactive = no such curve, though single readings can be large; an effect the other way counts as inactive or inconclusive.

Assays:
[1] = molecular target: Tyrosine-protein phosphatase non-receptor type substrate 1 (Homo sapiens) + Leukocyte surface antigen CD47 (Homo sapiens) (UniProt P78324+Q08722); assay: CD47-SIRPalpha protein protein interaction - Alpha assay qHTS validation (AID 1347059);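 note: bead proximity luminescence from CD47 binding SIRPalpha after compound preincubation with SIRPalpha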
Sequence of Tyrosine-protein phosphatase non-receptor type substrate 1 (Homo sapiens) + Leukocyte surface antigen CD47 (Homo sapiens) (P78324 whole entry, looked up, the tested form may be a part): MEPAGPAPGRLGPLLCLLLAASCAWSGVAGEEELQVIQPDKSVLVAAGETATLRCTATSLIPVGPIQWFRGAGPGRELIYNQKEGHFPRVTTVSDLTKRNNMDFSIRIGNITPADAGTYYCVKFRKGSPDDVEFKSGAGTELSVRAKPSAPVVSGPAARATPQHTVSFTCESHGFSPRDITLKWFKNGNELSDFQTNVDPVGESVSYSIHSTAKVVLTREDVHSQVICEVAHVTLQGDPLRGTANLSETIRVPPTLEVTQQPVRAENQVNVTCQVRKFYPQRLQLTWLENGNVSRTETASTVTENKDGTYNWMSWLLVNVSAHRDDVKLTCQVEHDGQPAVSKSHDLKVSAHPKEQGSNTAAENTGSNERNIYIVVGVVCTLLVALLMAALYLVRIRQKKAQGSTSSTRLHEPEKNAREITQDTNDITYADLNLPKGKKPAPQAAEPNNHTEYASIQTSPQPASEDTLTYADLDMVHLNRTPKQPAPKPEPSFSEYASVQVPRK
Sequence of Tyrosine-protein phosphatase non-receptor type substrate 1 (Homo sapiens) + Leukocyte surface antigen CD47 (Homo sapiens) (Q08722 whole entry, looked up, the tested form may be a part): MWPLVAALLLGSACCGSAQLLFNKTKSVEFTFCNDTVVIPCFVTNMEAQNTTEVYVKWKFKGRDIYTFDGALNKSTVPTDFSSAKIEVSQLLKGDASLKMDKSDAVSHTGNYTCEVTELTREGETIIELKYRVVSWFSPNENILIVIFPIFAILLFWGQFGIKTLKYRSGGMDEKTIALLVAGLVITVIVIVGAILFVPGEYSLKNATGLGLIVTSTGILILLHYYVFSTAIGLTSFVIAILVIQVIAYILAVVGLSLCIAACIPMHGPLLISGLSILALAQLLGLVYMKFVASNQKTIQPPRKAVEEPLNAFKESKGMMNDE
Outline: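 In PBS (pH 7.4) with 0.05% IGEPAL CA-630, compound is preincubated with biotin-Avi-SIRPalpha ectodomain before His-CD47 ectodomain and affinity beads are added. Light-protected room-temperature incubations; AlphaScreen readout.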

[2] = molecular target: Parathyroid hormone/parathyroid hormone-related peptide receptor (Homo sapiens) (UniProt Q03431); assay: qHTS for PTHR1 Agonists: Optimization Screen against the NCGC LOPAC library (AID 1347079);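 note: GloSensor cAMP luminescence in HEK-293 GP2 cells expressing human PTHR1 with IBMX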
Sequence of Parathyroid hormone/parathyroid hormone-related peptide receptor (Homo sapiens) (Q03431 whole entry, looked up): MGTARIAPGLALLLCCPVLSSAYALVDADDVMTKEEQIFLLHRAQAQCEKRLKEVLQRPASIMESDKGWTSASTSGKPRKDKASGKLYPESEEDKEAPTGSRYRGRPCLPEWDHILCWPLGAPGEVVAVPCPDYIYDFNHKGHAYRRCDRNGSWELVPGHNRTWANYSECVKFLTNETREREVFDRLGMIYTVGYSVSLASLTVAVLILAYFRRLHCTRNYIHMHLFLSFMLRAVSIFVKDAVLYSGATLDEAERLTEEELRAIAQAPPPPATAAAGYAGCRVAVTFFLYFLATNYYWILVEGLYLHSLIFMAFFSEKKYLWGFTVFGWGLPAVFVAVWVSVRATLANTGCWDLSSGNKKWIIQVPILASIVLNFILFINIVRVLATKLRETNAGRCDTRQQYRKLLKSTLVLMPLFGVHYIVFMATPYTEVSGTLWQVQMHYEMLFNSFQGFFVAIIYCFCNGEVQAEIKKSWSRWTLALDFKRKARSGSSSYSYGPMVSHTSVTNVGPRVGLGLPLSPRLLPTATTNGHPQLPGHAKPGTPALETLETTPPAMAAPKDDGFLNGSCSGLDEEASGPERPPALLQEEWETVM
Outline: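 HEK-293 GP2 cells, PTHR1 + GloSensor cAMP; 3000 cells/well, o/n. Luciferin + IBMX 0.5mM each (stock), 1 hr 37C. Cpd titration, 1 hr 37C. Lum after 15 min RT. Ctrl M-PTH(1-15) top 10uM.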

[3] = qHTS of pediatric cancer cell lines to identify multiple opportunities for drug repurposing: Primary screen for TC32 cells (AID 1347089); note: nearly all actives have a fitted effect of over 60% in size
Outline: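 In the primary qHTS, MIPE compounds were tested at 11 concentrations (0.78 nM to 46 µM) and NPC compounds at 8 (0.59 nM to 46 µM) on TC32 cells for 48 h. CellTiter-Glo luminescence gave viability.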

[4] = qHTS of pediatric cancer cell lines to identify multiple opportunities for drug repurposing: Primary screen for DAOY cells (AID 1347090); note: series mostly up to about 46 µM; nearly all actives have a fitted effect of over 55% in size
Outline: (§1)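 Eight- or eleven-point concentration series, 48 h treatment at 37 degrees C in growth media; readout CellTiter-Glo luminescence. Potency and efficacy were taken from the concentration-response curves.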

[5] = qHTS of pediatric cancer cell lines to identify multiple opportunities for drug repurposing: Primary screen for SJ-GBM2 cells (AID 1347091)
Outline: as §1

[6] = qHTS of pediatric cancer cell lines to identify multiple opportunities for drug repurposing: Primary screen for A673 cells (AID 1347092); note: nearly all actives have a fitted effect of over 45% in size
Outline: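 48 h compound exposure, A673, 500-1,000 cells/well, 37 degrees C/5% CO2. MIPE: 11-point, 0.78 nM-46 µM; NPC: 8-point, 0.59 nM-46 µM (final). Readout CellTiter-Glo luminescence after 15 min RT.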

[7] = qHTS of pediatric cancer cell lines to identify multiple opportunities for drug repurposing: Primary screen for SK-N-MC cells (AID 1347093); note: series mostly up to about 46 µM
Outline: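 Metabolically active cells were quantified by ATP-dependent luminescence (CellTiter-Glo, 15 min at room temperature) following 48 h treatment. Cells had been plated at 500-1,000 per well and settled for 5 h beforehand.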

[8] = qHTS of pediatric cancer cell lines to identify multiple opportunities for drug repurposing: Primary screen for BT-37 cells (AID 1347094); note: series mostly up to about 57 µM
Outline: (§2)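 CRCs from 8- or 11-point titrations (lowest final 0.59 nM NPC, 0.78 nM MIPE). Cell viability: CellTiter-Glo after 48 h incubation, 15 min room-temperature development, luminescence imaging.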

[9] = qHTS of pediatric cancer cell lines to identify multiple opportunities for drug repurposing: Primary screen for NB-EBc1 cells (AID 1347095)
Outline: as §2

[10] = qHTS of pediatric cancer cell lines to identify multiple opportunities for drug repurposing: Primary screen for U-2 OS cells (AID 1347096); note: nearly all actives have a fitted effect of over 50% in size
Outline: (§3)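 Cells (500-1,000/well) in growth media were settled 5 h at 37 degrees C, then given compounds for 48 h. Viability was read as CellTiter-Glo luminescence. Primary runs used MIPE at 11 points (0.78 nM-46 µM) and NPC at 8 points (0.59 nM-46 µM); follow-ups used 11 points.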

[11] = qHTS of pediatric cancer cell lines to identify multiple opportunities for drug repurposing: Primary screen for Saos-2 cells (AID 1347097); note: nearly all actives have a fitted effect of over 40% in size
Outline: as §2

[12] = qHTS of pediatric cancer cell lines to identify multiple opportunities for drug repurposing: Primary screen for SK-N-SH cells (AID 1347098);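 note: DMSO served as neutral control and bortezomib at 2.3 µM as positive control; nearly all actives have a fitted effect of over 65% in size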
Outline: (§4)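 Cells (500-1,000/well) rested 5 h, then received compounds for 48 h; metabolically active cells were measured by CellTiter-Glo luminescence. Final concentrations spanned up to 46 µM (MIPE, 11-point) or 0.59 nM-46 µM (NPC, 8-point) in primary screens, 11-point in follow-ups.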

[13] = qHTS of pediatric cancer cell lines to identify multiple opportunities for drug repurposing: Primary screen for NB1643 cells (AID 1347099); note: nearly all actives have a fitted effect of over 50% in size
Outline: as §2

[14] = qHTS of pediatric cancer cell lines to identify multiple opportunities for drug repurposing: Primary screen for LAN-5 cells (AID 1347100)
Outline: as §3

[15] = qHTS of pediatric cancer cell lines to identify multiple opportunities for drug repurposing: Primary screen for BT-12 cells (AID 1347101); note: nearly all actives have a fitted effect of over 25% in size
Outline: as §4

[16] = qHTS of pediatric cancer cell lines to identify multiple opportunities for drug repurposing: Primary screen for Rh18 cells (AID 1347102); note: nearly all actives have a fitted effect of over 65% in size
Outline: as §3

[17] = qHTS of pediatric cancer cell lines to identify multiple opportunities for drug repurposing: Primary screen for OHS-50 cells (AID 1347103); note: nearly all actives have a fitted effect of over 40% in size; note: potency is the fitted concentration of half-maximal effect
Outline: as §4

[18] = qHTS of pediatric cancer cell lines to identify multiple opportunities for drug repurposing: Primary screen for RD cells (AID 1347104); note: nearly all actives have a fitted effect of over 55% in size
Outline: as §2

[19] = qHTS of pediatric cancer cell lines to identify multiple opportunities for drug repurposing: Primary screen for MG 63 (6-TG R) cells (AID 1347105); note: nearly all actives have a fitted effect of over 50% in size
Outline: as §2

[20] = qHTS of pediatric cancer cell lines to identify multiple opportunities for drug repurposing: Primary screen for control Hh wild type fibroblast cells (AID 1347106);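 note: series mostly up to about 46 µM; a drop in luminescence marks cytotoxicity and a rise apparent proliferation; nearly all actives have a fitted effect of over 55% in size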
Outline: as §3

C[C@]12C[C@H](O)[C@H]3[C@@H](CCC4=CC(=O)CC[C@@]43C)[C@@H]1CC[C@@H]2C(=O)CO
outcome [1]: inactive
Potency [2]: inactive
Potency [3]: inactive
Potency [4]: inactive
Potency [5]: inactive
Potency [6]: inactive
Potency [7]: inactive
Potency [8]: inactive
Potency [9]: inactive
Potency [10]: inactive
Potency [11]: inactive
Potency [12]: inactive
Potency [13]: inactive
Potency [14]: inactive
Potency [15]: inactive
Potency [16]: inactive
Potency [17]: inactive
Potency [18]: inactive
Potency [19]: inactive
outcome [20]: inactive

CC(=O)OCC(=O)[C@@]1(O)CC[C@H]2[C@@H]3CCC4=CC(=O)CC[C@]4(C)[C@H]3C(=O)C[C@@]21C
outcome [1]: inactive
Potency [3]: inactive
Potency [4]: inactive
Potency [5]: inactive
Potency [6]: inactive
Potency [8]: inactive
Potency [9]: inactive
Potency [10]: inactive
Potency [12]: inactive
Potency [14]: inactive
Potency [15]: inactive
Potency [16]: inactive
Potency [17]: inactive
Potency [18]: inactive
Potency [19]: inactive
outcome [20]: inactive

NC(=O)c1ncn([C@@H]2O[C@H](CO)[C@@H](O)[C@H]2O)n1
outcome [1]: inactive
Potency [3]: inactive
Potency [4]: inactive
Potency [5]: inactive
Potency [6]: inactive
Potency [7]: inactive
Potency [8]: inactive
Potency [10]: inactive
Potency [11]: inactive
Potency [12]: inactive
Potency [13]: inactive
Potency [15]: inactive
Potency [16]: inactive
Potency [18]: inactive
outcome [20]: inactive

Nc1cc(=O)[nH]c(N)n1
outcome [1]: inactive
Potency [3]: inactive
Potency [4]: inactive
Potency [6]: inactive
Potency [7]: inactive
Potency [8]: inactive
Potency [9]: inactive
Potency [10]: inactive
Potency [11]: inactive
Potency [13]: inactive
Potency [14]: inactive
Potency [15]: inactive
Potency [16]: inactive
Potency [17]: inactive
Potency [19]: inactive
outcome [20]: inactive

CC1=C(CC(=O)O)c2cc(F)ccc2/C1=C\c1ccc(S(C)(=O)=O)cc1
outcome [1]: inactive
Potency [3]: inactive
Potency [4]: inactive
Potency [5]: inactive
Potency [6]: inactive
Potency [7]: inactive
Potency [8]: inactive
Potency [9]: inactive
Potency [10]: inactive
Potency [13]: inactive
Potency [14]: inactive
Potency [15]: inactive
Potency [17]: inactive
Potency [19]: inactive
outcome [20]: inactive

C[C@H](NC(CCc1ccccc1)C(=O)O)C(=O)N1CCC[C@H]1C(=O)O (stereo not given in full)
outcome [1]: inactive
Potency [3]: inactive
Potency [4]: inactive
Potency [6]: inactive
Potency [7]: inactive
Potency [8]: inactive
Potency [9]: inactive
Potency [10]: inactive
Potency [11]: inactive
Potency [12]: inactive
Potency [14]: inactive
Potency [15]: inactive
Potency [16]: inactive
Potency [17]: inactive
Potency [19]: inactive
outcome [20]: inactive

CC(C)C(=O)c1c(C(C)C)nn2ccccc12
outcome [1]: inactive
Potency [2]: inactive
Potency [3]: inactive
Potency [4]: inactive
Potency [5]: inactive
Potency [6]: inactive
Potency [7]: inactive
Potency [8]: inactive
Potency [9]: inactive
Potency [10]: inactive
Potency [11]: inactive
Potency [12]: inactive
Potency [13]: inactive
Potency [14]: inactive
Potency [15]: inactive
Potency [17]: inactive
Potency [18]: inactive
Potency [19]: inactive
outcome [20]: inactive

CC(C)(C)[C@]1(O)CCN2C[C@H]3c4ccccc4CCc4cccc(c43)[C@@H]2C1
outcome [1]: inactive

Cc1cc(N)c2ccccc2[n+]1CCCCCCCCCC[n+]1c(C)cc(N)c2ccccc21
outcome [1]: inactive

CCCCc1ncc(/C=C(\Cc2cccs2)C(=O)O)n1Cc1ccc(C(=O)O)cc1
outcome [1]: inactive
Potency [3]: inactive
Potency [4]: inactive
Potency [5]: inactive
Potency [6]: inactive
Potency [7]: inactive
Potency [8]: inactive
Potency [9]: inactive
Potency [10]: inactive
Potency [11]: inactive
Potency [12]: inactive
Potency [13]: inactive
Potency [14]: inactive
Potency [15]: inactive
Potency [16]: inactive
Potency [17]: inactive
Potency [18]: inactive
Potency [19]: inactive
outcome [20]: inactive

C#CCN(C)Cc1ccccc1
outcome [1]: inactive
Potency [3]: inactive
Potency [4]: inactive
Potency [5]: inactive
Potency [6]: inactive
Potency [7]: inactive
Potency [8]: inactive
Potency [9]: inactive
Potency [10]: inactive
Potency [11]: inactive
Potency [12]: inactive
Potency [14]: inactive
Potency [15]: inactive
Potency [16]: inactive
Potency [17]: inactive
Potency [19]: inactive
outcome [20]: inactive

CNC(=O)Oc1ccc2c(c1)[C@]1(C)CCN(C)[C@@H]1N2C
outcome [1]: inactive
Potency [2]: inactive
Potency [3]: inactive
Potency [4]: inactive
Potency [6]: inactive
Potency [7]: inactive
Potency [8]: inactive
Potency [9]: inactive
Potency [10]: inactive
Potency [11]: inactive
Potency [12]: inactive
Potency [14]: inactive
Potency [15]: inactive
Potency [17]: inactive
Potency [18]: inactive
Potency [19]: inactive
outcome [20]: inactive

CN(C)CCOC(C)(c1ccccc1)c1ccccn1 (stereo not given)
outcome [1]: inactive
Potency [3]: inactive
Potency [4]: inactive
Potency [5]: inactive
Potency [6]: inactive
Potency [7]: inactive
Potency [8]: inactive
Potency [9]: inactive
Potency [10]: inactive
Potency [11]: inactive
Potency [12]: inactive
Potency [13]: inactive
Potency [14]: inactive
Potency [15]: inactive
Potency [16]: inactive
Potency [17]: inactive
Potency [19]: inactive
outcome [20]: inactive

C=Cc1c(C)c2cc3[nH]c(cc4nc(cc5nc(cc1[nH]2)C(C)=C5CCC(=O)O)C(CCC(=O)O)=C4C)c(C)c3C=C
outcome [1]: inactive
Potency [3]: inactive
Potency [4]: inactive
Potency [5]: inactive
Potency [6]: inactive
Potency [7]: inactive
Potency [8]: inactive
Potency [9]: inactive
Potency [10]: inactive
Potency [11]: inactive
Potency [12]: inactive
Potency [13]: inactive
Potency [14]: inactive
Potency [15]: inactive
Potency [16]: inactive
Potency [17]: inactive
Potency [18]: inactive
Potency [19]: inactive
outcome [20]: inactive

COc1ccc(Cl)cc1C(=O)NCCc1ccc(S(=O)(=O)NC(=O)NC2CCCCC2)cc1
outcome [1]: inactive
Potency [3]: inactive
Potency [4]: inactive
Potency [5]: inactive
Potency [6]: inactive
Potency [8]: inactive
Potency [9]: inactive
Potency [10]: inactive
Potency [11]: inactive
Potency [12]: inactive
Potency [15]: inactive
Potency [16]: inactive
Potency [17]: inactive
Potency [18]: inactive
Potency [19]: inactive
outcome [20]: inactive

CC(C)(C)c1onc(OCP(=O)(O)O)c1CC(N)C(=O)O (stereo not given)
outcome [1]: inactive

CN(C)CCCN1c2ccccc2CCc2ccccc21
outcome [1]: inactive
Potency [3]: inactive
Potency [4]: inactive
Potency [5]: inactive
Potency [8]: inactive
Potency [9]: inactive
Potency [10]: inactive
Potency [11]: inactive
Potency [12]: inactive
Potency [13]: inactive
Potency [14]: inactive
Potency [17]: 27.6 µM (active)
Potency [19]: inactive
outcome [20]: inactive
